Tgondii IFNg: blocks Toxoplasma gondii growth in the presence of IFN-gamma | AID 1259416 | Toxoplasma gondii growth in IFN-gamma-treated host cells; active compounds read low | activity change, negative = inhibition, % (test concentration not listed) | hit rate 3.8% among 69,000; in the data active = activity change below about -70%, passing the limit was not always enough;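 note: host cells are HeLa cells infected with Toxoplasma gondii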
Large screens that a line does not name were inactive; ! = not confirmed by another sample. The entries come from a sample that favours hits as a whole.

Cc1ccc(C2(O)CCN(c3ccc(C(=O)N(C)C)cn3)CC2)nc1	none
CCC(C(=O)N1CCCN(C)C2(CCN(C)CC2)C1)n1cccn1 (centres undefined)	none
COc1ccc(C2c3[nH]c4ccccc4c3CCN2C(=O)c2cccnc2)cc1 (centres undefined)	none
C[C@@H]1CN([C@@H](C)CO)C(=O)c2c(c3ccccc3n2C)-c2ccccc2CO[C@@H]1CN(C)S(=O)(=O)c1ccc([N+](=O)[O-])cc1	none
O=C(NCc1ccc(Cl)cc1)c1c(O)c2ccccc2n(-c2ccccc2)c1=O	Tgondii IFNg -124.4
CCOc1ccc(C2c3[nH]c4ccccc4c3CCN2C(=O)c2cc(OC)c(OC)c(OC)c2)cc1 (centres undefined)	none
CCOc1ccc(C2c3[nH]c4ccccc4c3CCN2C(=O)c2ccc(OC)c(OC)c2)cc1 (centres undefined)	none
CCOCC1CC2(CCN(C(=O)c3ccc4ccccc4n3)CC2)CO1 (centres undefined)	none
COc1ccc(C)cc1NC(=O)Nc1ccc(-c2nc(-c3cccc(Br)c3)co2)cc1	none
COc1ccc(CCC(=O)N2CCC3(CC2)Nc2cc(F)ccc2-n2cccc23)cc1	Tgondii IFNg -75.1
CC(C)c1ccc2c(c1)C(N1CCN(CCO)CC1)Cc1ccc(F)cc1S2 (centres undefined)	none
CC1=C(C(=O)NCCCN2CCCC(C)C2)C2(CCN(S(C)(=O)=O)CC2)OC1=O (centres undefined)	none
Fc1cnc(N2CCc3onc(COc4cccnc4)c3C2)nc1	none
CCCCc1nc2cc(/C=C/C(=O)NO)ccc2n1CCN(CC)CC	Tgondii IFNg -82
CCOC(=O)C1(CCc2ccccc2)CCN(C(=O)CCn2cnc3ccccc32)CC1	none
Cc1n[nH]c(C)c1Cc1nc(C2(c3ccc(F)cc3)CCOC2)no1 (centres undefined)	none
Cc1cc(C(=O)NCc2ccc3c(c2)OCO3)ccc1NC(=O)c1ccco1	none
O=S(=O)(NCCN1CCOCC1)c1cccc(C(F)(F)F)c1	none
OCC1CCN(Cc2cc3n(n2)CCCNC3)CC1	none
Cc1c(C(=O)N2CCc3ccccc3C2)oc2ccc3c(c12)C(=O)CC1(CCCCC1)O3	none
COCCN(C)C(=O)C1CC2(CO1)CN(Cc1ccc(OC)cc1)c1ccccc12 (centres undefined)	none
Cc1oc(C2CCN(S(=O)(=O)c3cc(F)ccc3F)CC2)nc1C(=O)N1CCCC1	none
O=C(c1ccccc1)N1CCc2c([nH]c3ccccc23)C1c1ccc(F)cc1 (centres undefined)	Tgondii IFNg -85
Cc1nc(Nc2ncc(C(=O)Nc3c(C)cccc3Cl)s2)cc(N2CCN(CCO)CC2)n1	Tgondii IFNg -77
O=C(O)CCN1C(=O)c2ccc(Br)cc2C1=O	none
COc1ccc(C(=O)COC(=O)CCn2nnc(-c3ccc(C(C)C)cc3)n2)cc1	none
Cc1ccc(-c2nnc(-c3nc(NCCc4cccs4)c4ccccc4n3)o2)cc1	none
O=C1CO[C@H]2CN(c3ncc(F)cn3)C[C@@H]2N1CC1CC1	none
Cc1ccc2c(c1)c(Cn1cc(-c3sccc3C)nn1)nn2C	Tgondii IFNg -86.0
Cc1ccc(C)c(S(=O)(=O)N2CCC3(CC2)c2ncc(-c4cccc(F)c4)n2CCN3C)c1	none
CCCCSc1nc2sc3c(c2c(=O)n1-c1ccc(C)cc1)CCC3	none
O=C(CCn1nnc2ccccc21)NCc1cnn2ccccc12	none
O=C(c1ccco1)N1C[C@H]2CC[C@](O)(c3cccc(C(F)(F)F)c3)[C@H]2C1	none
Cc1cccc(-c2ccc([C@H]3[C@@H](CO)N4CCCCN(S(=O)(=O)c5ccccc5F)C[C@H]34)cc2)c1	Tgondii IFNg -80
CC(C)CC(NC(=O)OCC1c2ccccc2-c2ccccc21)C(=O)O (centres undefined)	none
COc1ccc(-c2nc(CSc3nc4c(c(=O)[nH]3)CN(Cc3ccccc3)CC4)c(C)o2)cc1	Tgondii IFNg -77.3
COCCN1CCC(c2nc3ccc(-c4ccnn4C)cn3n2)CC1	none
Cc1ccc(F)cc1S(=O)(=O)N1CCC(c2nc(C(=O)N3CCCCC3)c(C)o2)CC1	Tgondii IFNg -77
COc1ccc2nc(NC(=O)COc3cccc(C)c3)sc2c1	none
Cc1ccc(-c2coc(-c3ccc(NC(=O)Nc4cc(C)cc(C)c4)cc3)n2)cc1	none
CNC(=O)c1nc2c(s1)CCN(C(=O)NCc1ccccc1)CC2	none
CC(C)N(Cc1ccccc1)S(=O)(=O)c1cccs1	none
Fc1ccc(C(F)(F)F)cc1CN1CCCC1c1ccccn1 (centres undefined)	none
CC(=O)Nc1nnc(SCC(=O)Nc2ccc(C)c(C)c2)s1	none
CCS(=O)(=O)c1cccc(-c2cc(C(=O)NC3CCN(C)CC3)c(C)c3[nH]c4ncc(C)cc4c23)c1	Tgondii IFNg -80
COCCn1c2c(ccc1=O)CCN(C(=O)C1CCOC1)CC2 (centres undefined)	none
NC(=O)c1cncc(/C=C/c2ccccc2)c1	none
CCN1c2cc(C)ccc2-n2cccc2C12CCN(S(=O)(=O)c1ccc(C(C)C)cc1)CC2	none
CC/C(=C(\c1ccccc1)c1ccc(OCCN(C)C)cc1)c1ccccc1	none
Cc1cc2nnc(-c3ccc(C(F)(F)F)cc3)n2[nH]1	none
Cc1nc(NCCC2CCOC2)cc(C2CCNCC2)n1 (centres undefined)	none
C[C@H]1[C@H](C)CC[C@]2(C(=O)O)CC[C@]3(C)C(=CCC4[C@@]5(C)C[C@@H](O)[C@H](O)[C@@](C)(CO)C5CC[C@]43C)[C@H]12 (some centres undefined)	none
